Data reported in ChEMBL document CHEMBL1961873, “Compounds: GSK PKIS; Assays: Nanosyn kinase panel” (2012).

Experiments:
[1] = molecular target: High affinity nerve growth factor receptor (Homo sapiens) (UniProt P04629); conditions: at 1 µM;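 also: each value is the mean percent inhibition of TRKA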
[2] = molecular target: BDNF/NT-3 growth factors receptor (Homo sapiens) (UniProt Q16620); conditions: at 0.1 µM
[3] = molecular target: BDNF/NT-3 growth factors receptor (Homo sapiens) (UniProt Q16620); conditions: at 1 µM
[4] = molecular target: NT-3 growth factor receptor (Homo sapiens) (UniProt Q16288); conditions: at 0.1 µM
NT-3 growth factor receptor (Homo sapiens), sequence (Q16288 32-839 limits assumed): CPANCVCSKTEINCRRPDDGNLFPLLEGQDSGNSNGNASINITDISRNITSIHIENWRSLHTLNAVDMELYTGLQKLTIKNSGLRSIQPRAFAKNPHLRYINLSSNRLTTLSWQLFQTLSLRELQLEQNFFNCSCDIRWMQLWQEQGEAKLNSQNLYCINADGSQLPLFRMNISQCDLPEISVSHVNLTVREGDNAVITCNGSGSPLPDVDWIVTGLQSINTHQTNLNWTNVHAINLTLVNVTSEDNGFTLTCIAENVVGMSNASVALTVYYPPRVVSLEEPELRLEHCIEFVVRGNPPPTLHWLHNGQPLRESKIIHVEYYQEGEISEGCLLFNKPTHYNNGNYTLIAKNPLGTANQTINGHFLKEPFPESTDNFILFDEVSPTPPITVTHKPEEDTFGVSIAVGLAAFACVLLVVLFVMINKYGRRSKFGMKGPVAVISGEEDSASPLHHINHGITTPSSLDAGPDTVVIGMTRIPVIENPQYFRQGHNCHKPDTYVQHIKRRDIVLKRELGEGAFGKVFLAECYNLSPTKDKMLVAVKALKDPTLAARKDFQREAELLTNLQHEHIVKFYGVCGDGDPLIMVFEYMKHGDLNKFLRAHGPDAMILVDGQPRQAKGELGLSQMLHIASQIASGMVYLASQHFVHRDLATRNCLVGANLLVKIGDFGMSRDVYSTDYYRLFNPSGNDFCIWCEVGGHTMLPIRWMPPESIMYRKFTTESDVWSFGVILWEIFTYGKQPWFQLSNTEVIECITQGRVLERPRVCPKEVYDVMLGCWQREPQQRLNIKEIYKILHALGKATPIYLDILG

[5] = molecular target: NT-3 growth factor receptor (Homo sapiens) (UniProt Q16288); conditions: at 1 µM
[6] = molecular target: T1, Tyrosine-protein kinase TXK (Homo sapiens) (UniProt P42681); conditions: at 0.1 µM
T1 sequence (whole entry): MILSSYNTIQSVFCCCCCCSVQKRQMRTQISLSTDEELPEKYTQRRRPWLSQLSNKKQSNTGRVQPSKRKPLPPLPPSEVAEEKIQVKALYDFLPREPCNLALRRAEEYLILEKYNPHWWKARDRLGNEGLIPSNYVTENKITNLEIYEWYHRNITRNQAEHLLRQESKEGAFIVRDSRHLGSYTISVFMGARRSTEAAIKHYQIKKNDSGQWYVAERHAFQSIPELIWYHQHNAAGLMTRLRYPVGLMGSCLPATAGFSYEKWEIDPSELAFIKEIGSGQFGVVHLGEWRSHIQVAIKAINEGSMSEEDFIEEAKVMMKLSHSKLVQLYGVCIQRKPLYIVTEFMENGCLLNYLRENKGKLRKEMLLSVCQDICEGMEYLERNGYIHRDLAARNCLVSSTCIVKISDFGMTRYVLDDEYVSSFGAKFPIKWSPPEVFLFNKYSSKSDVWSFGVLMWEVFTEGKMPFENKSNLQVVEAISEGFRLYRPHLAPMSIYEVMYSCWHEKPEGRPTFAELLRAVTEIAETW

[7] = molecular target: T1, Tyrosine-protein kinase TXK (Homo sapiens); conditions: at 1 µM
[8] = molecular target: Non-receptor tyrosine-protein kinase TYK2 (Homo sapiens) (UniProt P29597); conditions: at 0.1 µM;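 also: each value is a mean of the inhibition readings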
[9] = molecular target: T2, Dual specificity protein kinase TTK (Homo sapiens) (UniProt P33981); conditions: at 1 µM;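 also: reported figures are mean TTK inhibition at 1 µM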
T2 sequence (whole entry): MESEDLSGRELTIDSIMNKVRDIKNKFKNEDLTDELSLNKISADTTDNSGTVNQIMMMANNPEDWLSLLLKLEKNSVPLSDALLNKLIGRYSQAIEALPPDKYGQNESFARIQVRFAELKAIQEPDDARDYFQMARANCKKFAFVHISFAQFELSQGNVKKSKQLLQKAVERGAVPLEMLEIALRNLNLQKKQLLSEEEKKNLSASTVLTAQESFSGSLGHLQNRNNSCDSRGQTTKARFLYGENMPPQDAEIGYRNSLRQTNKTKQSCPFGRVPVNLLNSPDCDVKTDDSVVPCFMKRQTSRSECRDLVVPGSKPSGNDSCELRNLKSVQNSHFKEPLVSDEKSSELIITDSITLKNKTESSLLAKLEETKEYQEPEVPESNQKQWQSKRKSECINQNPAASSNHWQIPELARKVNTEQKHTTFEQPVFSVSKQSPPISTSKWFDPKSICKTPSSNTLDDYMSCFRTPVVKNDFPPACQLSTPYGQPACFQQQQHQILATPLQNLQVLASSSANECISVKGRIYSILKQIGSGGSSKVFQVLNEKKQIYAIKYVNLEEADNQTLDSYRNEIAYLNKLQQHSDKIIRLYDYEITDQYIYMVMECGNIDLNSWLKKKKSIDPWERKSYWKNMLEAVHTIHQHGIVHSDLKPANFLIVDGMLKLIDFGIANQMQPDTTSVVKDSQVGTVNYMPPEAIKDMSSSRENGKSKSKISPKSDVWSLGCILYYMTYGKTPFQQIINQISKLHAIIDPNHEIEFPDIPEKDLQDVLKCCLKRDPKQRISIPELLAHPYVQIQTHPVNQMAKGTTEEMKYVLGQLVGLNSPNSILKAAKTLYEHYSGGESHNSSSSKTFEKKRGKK

[10] = molecular target: T3, Aurora kinase A (Homo sapiens) (UniProt O14965); conditions: at 0.1 µM
T3 sequence (whole entry): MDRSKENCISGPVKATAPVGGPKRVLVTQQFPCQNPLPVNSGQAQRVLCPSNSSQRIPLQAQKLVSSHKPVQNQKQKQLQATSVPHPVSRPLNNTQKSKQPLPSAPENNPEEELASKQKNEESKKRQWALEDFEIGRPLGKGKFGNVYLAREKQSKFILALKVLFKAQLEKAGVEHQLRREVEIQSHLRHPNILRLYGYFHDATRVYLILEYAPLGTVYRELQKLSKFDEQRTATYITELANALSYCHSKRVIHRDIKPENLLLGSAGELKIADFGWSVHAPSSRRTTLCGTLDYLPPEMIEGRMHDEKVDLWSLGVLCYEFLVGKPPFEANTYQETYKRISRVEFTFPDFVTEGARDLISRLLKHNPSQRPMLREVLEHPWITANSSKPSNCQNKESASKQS

[11] = molecular target: T3, Aurora kinase A (Homo sapiens); conditions: at 1 µM
[12] = molecular target: Aurora kinase B (Homo sapiens) (UniProt Q96GD4); conditions: at 0.1 µM
Aurora kinase B (Homo sapiens), sequence (Q96GD4 whole entry): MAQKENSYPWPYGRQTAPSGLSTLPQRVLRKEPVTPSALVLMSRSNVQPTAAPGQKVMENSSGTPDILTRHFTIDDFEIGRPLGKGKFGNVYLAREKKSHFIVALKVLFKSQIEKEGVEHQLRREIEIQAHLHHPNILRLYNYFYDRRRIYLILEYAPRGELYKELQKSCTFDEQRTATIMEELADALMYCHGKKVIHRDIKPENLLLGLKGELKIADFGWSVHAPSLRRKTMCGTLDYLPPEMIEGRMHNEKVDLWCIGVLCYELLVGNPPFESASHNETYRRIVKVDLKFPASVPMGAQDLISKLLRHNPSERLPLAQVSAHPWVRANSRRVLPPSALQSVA

[13] = molecular target: Aurora kinase B (Homo sapiens) (UniProt Q96GD4); conditions: at 1 µM
[14] = molecular target: T4, Aurora kinase C (Homo sapiens) (UniProt Q9UQB9); conditions: at 0.1 µM
T4 sequence (whole entry): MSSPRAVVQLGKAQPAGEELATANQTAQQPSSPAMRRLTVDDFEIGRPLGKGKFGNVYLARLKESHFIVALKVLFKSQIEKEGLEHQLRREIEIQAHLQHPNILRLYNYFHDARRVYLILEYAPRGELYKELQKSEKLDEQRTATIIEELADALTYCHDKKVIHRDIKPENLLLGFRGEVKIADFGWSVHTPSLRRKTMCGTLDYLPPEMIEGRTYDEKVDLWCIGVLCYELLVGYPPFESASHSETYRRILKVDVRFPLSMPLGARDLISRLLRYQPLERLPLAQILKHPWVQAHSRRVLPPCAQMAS

[15] = molecular target: T4, Aurora kinase C (Homo sapiens); conditions: at 1 µM
[16] = molecular target: Serine/threonine-protein kinase 10 (Homo sapiens) (UniProt O94804); conditions: at 0.1 µM
Serine/threonine-protein kinase 10 (Homo sapiens), sequence (O94804 whole entry, looked up): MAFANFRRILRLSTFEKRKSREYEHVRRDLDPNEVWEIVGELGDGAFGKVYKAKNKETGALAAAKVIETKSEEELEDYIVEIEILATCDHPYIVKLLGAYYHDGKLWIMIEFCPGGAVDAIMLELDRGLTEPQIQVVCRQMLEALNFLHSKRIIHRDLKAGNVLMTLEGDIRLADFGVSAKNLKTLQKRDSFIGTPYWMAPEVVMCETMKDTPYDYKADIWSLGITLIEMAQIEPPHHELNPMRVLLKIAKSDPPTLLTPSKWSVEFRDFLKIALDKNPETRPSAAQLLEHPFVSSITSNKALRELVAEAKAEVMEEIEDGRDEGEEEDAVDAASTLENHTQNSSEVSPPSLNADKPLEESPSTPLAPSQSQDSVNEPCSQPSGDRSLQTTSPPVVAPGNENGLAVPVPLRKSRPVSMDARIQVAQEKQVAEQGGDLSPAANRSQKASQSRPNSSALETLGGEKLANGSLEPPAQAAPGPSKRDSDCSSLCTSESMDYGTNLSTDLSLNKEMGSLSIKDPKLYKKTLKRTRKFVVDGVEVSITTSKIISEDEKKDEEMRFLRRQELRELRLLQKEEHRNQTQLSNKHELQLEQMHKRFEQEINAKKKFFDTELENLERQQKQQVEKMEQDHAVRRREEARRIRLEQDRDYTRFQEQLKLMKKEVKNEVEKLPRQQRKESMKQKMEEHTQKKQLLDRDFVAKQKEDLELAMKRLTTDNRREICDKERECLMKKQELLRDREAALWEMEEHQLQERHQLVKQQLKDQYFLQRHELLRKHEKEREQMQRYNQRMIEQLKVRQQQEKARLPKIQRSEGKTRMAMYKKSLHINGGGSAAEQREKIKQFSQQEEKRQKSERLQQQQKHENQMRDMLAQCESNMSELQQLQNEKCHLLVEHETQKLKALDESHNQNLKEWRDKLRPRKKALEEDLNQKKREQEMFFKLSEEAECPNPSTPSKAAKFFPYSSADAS

[17] = molecular target: Serine/threonine-protein kinase 10 (Homo sapiens) (UniProt O94804); conditions: at 1 µM
[18] = molecular target: T5, Mitogen-activated protein kinase kinase kinase kinase 2 (Homo sapiens) (UniProt Q12851); conditions: at 0.1 µM
T5 sequence (whole entry): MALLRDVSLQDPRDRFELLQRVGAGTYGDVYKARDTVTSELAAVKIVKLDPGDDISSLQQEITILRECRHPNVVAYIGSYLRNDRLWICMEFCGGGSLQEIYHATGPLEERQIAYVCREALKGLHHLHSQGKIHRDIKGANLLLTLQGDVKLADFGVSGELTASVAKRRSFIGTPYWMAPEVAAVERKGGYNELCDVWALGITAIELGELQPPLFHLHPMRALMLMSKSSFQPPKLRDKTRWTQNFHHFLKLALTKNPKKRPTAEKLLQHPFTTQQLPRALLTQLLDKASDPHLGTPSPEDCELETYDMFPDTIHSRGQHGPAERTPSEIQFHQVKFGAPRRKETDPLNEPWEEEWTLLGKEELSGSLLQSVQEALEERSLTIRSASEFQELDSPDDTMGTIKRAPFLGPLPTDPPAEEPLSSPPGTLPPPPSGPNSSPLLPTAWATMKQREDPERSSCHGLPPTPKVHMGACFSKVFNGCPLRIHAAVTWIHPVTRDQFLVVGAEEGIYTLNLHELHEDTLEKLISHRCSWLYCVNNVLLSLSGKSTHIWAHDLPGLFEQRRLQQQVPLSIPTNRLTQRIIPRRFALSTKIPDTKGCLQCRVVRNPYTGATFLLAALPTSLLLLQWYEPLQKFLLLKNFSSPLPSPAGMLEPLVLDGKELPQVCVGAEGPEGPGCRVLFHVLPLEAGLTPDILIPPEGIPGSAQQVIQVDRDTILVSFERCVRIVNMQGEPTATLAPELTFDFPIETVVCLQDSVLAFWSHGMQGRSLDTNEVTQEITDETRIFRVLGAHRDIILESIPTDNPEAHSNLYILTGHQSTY

[19] = molecular target: T5, Mitogen-activated protein kinase kinase kinase kinase 2 (Homo sapiens); conditions: at 1 µM
[20] = molecular target: Mitogen-activated protein kinase kinase kinase kinase 4 (Homo sapiens) (UniProt O95819); conditions: at 0.1 µM
Mitogen-activated protein kinase kinase kinase kinase 4 (Homo sapiens), sequence (O95819 2-1239 limits assumed): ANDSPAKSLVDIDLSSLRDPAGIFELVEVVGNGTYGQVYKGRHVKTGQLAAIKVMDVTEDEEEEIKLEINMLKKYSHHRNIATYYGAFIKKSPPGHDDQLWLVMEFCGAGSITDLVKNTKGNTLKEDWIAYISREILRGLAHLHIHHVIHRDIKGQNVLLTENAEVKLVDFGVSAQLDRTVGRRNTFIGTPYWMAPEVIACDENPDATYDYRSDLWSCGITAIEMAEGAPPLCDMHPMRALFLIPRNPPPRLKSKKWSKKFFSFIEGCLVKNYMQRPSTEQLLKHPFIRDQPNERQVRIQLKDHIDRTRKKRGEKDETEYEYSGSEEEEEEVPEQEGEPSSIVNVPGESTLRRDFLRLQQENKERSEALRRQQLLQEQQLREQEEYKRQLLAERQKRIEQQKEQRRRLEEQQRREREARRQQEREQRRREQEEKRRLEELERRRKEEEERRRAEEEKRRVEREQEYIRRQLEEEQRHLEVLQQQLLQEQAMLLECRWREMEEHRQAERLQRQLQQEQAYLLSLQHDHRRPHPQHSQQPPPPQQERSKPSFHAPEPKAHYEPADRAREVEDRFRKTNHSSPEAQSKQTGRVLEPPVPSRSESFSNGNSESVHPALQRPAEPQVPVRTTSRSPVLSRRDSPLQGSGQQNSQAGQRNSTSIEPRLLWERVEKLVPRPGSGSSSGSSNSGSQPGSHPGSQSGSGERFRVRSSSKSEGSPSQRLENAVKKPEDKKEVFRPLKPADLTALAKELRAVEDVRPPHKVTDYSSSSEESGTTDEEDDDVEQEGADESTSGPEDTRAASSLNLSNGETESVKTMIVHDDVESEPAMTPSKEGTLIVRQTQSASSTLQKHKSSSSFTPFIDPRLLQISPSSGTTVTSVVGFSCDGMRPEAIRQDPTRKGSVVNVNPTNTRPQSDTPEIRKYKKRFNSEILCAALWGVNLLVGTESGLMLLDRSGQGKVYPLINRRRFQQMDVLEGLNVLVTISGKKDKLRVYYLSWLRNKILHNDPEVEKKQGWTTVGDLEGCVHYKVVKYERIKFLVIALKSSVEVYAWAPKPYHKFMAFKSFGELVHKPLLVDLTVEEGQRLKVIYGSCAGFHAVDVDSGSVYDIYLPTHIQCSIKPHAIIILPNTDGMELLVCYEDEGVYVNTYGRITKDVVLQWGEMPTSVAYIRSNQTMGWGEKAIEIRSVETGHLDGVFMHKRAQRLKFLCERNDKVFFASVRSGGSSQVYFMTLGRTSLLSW

High affinity nerve growth factor receptor (Homo sapiens), sequence (P04629 33-796 limits assumed): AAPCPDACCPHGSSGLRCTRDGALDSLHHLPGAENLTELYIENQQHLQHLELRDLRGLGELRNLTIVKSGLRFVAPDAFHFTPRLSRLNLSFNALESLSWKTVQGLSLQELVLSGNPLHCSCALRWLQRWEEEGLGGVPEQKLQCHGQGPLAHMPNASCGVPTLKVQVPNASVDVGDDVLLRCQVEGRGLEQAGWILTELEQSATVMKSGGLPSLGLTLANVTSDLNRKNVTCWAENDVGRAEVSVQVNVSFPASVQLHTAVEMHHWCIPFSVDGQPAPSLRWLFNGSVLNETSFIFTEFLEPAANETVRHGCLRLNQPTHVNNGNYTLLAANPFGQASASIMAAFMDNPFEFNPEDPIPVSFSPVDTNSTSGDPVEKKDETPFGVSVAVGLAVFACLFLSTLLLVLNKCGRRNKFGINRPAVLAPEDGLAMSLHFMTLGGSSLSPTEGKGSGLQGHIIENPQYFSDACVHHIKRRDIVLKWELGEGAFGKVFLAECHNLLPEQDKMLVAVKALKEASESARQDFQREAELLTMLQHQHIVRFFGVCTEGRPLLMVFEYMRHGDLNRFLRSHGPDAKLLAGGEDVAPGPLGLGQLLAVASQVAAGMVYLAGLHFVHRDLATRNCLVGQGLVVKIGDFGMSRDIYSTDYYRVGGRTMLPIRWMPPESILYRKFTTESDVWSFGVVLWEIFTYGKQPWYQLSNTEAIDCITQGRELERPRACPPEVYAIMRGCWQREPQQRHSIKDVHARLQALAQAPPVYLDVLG
BDNF/NT-3 growth factors receptor (Homo sapiens), sequence (Q16620 32-822 limits assumed): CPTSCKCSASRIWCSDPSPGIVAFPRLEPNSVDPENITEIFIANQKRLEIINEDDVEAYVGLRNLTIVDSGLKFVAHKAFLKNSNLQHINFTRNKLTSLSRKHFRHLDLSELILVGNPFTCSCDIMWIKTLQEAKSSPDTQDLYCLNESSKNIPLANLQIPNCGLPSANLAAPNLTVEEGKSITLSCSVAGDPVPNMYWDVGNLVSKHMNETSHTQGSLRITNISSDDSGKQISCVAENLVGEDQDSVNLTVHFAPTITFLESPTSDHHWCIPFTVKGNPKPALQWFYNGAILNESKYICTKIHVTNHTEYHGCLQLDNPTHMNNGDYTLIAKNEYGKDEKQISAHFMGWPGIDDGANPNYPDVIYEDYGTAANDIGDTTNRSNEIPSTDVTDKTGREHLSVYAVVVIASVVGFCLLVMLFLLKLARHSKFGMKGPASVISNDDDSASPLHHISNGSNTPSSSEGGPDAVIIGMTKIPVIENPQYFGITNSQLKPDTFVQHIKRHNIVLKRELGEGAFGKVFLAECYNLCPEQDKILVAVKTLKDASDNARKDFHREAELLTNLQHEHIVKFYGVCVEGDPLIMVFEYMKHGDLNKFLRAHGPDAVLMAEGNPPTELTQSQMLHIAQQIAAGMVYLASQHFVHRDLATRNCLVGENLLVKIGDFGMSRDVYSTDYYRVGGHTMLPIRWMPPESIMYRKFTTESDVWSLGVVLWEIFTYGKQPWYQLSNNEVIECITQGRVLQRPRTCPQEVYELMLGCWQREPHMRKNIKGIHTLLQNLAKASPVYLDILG

SMILES	inhibition [1] [%]	inhibition [2] [%]	inhibition [3] [%]	inhibition [4] [%]	inhibition [5] [%]	inhibition [6] [%]	inhibition [7] [%]	inhibition [8] [%]	inhibition [9] [%]	inhibition [10] [%]	inhibition [11] [%]	inhibition [12] [%]	inhibition [13] [%]	inhibition [14] [%]	inhibition [15] [%]	inhibition [16] [%]	inhibition [17] [%]	inhibition [18] [%]	inhibition [19] [%]	inhibition [20] [%]
Cn1c(-c2nonc2N)nc2cnccc21	0.76	1.23	0.53	2	1.22	4.05	4.22	-2.09	8.28	1.22	7.19	1.6	4.18	1.42	4.49	4.28	7.08	0.8	6.6	6.14
CN(c1ccc(NC(=O)NCCN2CCOCC2)cc1)c1ccnc(Nc2ccc(CS(C)(=O)=O)cc2)n1	5.98	3.15	8	1.78	11.3	16.9	57.7	-6.06	7.72	24.5	93.9	29.7	76.9	43.8	104	11.9	34.2	0.62	3.53	4.19
CS(=O)(=O)CCNCc1ccc(-c2ccc3ncnc(Nc4ccc(OCc5ccccc5)cc4)c3c2)o1	2.55	2.66	4.99	3.88	5.1	0.48	3.39	-1.78	7.19	3.51	7.7	4.74	10	2.17	7.65	5.66	7.82	0.28	1.58	3.5
CS(=O)(=O)Nc1ccc(-c2ccc3c(NC(=O)C4CC4)n[nH]c3c2)cc1	3.27	2.22	5.91	2.1	9.06	2.62	5.31	-0.89	11.9	2.55	20.2	4.33	8.21	1.71	23.3	5.26	6.56	1.04	5.76	6.29
CCOc1ccc2c(-c3ccnc(Nc4cc(OC)cc(C(F)(F)F)c4)n3)cnn2n1	3.16	-1.33	3.13	-1.23	4.94	0.98	3.69	-2.65	8.93	0.65	13	2.18	8.92	1.08	4.09	-0.06	3.44	0.08	2.69	1.85
O=C(O[C@H]1CN[C@H](C#Cc2cc3ncnc(Nc4ccc5c(cnn5Cc5ccccc5)c4)c3s2)C1)N1CCOCC1	2.5	-1.64	-0.38	-0.59	1.3	0.8	2.69	1.26	6.25	1.41	3.44	0.76	11.1	2.11	27.6	0.93	7.07	0.52	2.14	-0.91
O=C1Nc2ccccc2/C1=C1\CCc2cc(O)ccc21	70.6	28.6	78	28	77.5	2.88	8.68	-2.35	31.4	8.42	70.9	44.8	80.5	53.7	93.4	6.67	16.1	12.1	52.6	23.3
CC1=C(C(=O)Nc2ccc3[nH]ncc3c2)C(c2ccc(F)cc2)N=C(c2ccc(C(F)(F)F)nc2)N1 (stereo not given)	4.07	1.02	1.46	2.88	3.8	3.02	4.16	-0.65	-4.56	4.97	51	3.38	16.9	3.47	21.3	0.31	2.22	1.59	2.35	2.89
CC1=C(C(=O)Nc2ccc3[nH]nc(C)c3c2)C(c2ccc(C(F)(F)F)cc2)CC(=O)N1 (stereo not given)	3.25	1	3.58	2.43	6.4	3.55	6.06	0.25	-0.26	17.9	88.3	7.45	45.7	7.71	78.2	2.01	4.46	0.76	3.74	4.23
COc1cc(Nc2ncc(-c3ccccc3)o2)cc(OC)c1	19.7	8.32	35.2	6.57	30.5	-1	8.54	-5.97	11.9	5.61	30.3	5	19.7	3.27	29.6	8.54	12.9	0.95	7.2	7.08
COc1ccc(Nc2ncc(-c3ccccc3)o2)cc1OC	14.1	2.88	27.1	2.7	27.1	4.28	17.8	0.66	1.06	9.76	75.4	8.72	51.1	10.2	82.2	-1.08	11.2	3.92	14.3	8.63
CC(C)c1ccc(-c2cc(-c3c[nH]nc3-c3ccccn3)ccn2)cc1	2.9	0.33	2.07	0.32	1.76	2.1	2.05	0.66	11.3	1.03	3.72	0.9	5.53	1.22	-0.07	0.88	0.62	1.5	3.27	10.9
OCCCNc1nccc(-c2c(-c3ccc(F)cc3)nn3cc(C(F)(F)F)ccc23)n1	1.07	1.2	1.1	2.9	2.72	4.77	6.39	-6.14	4.7	0.87	7.6	3.85	9.08	0.36	2.19	6.36	8.12	0.6	3.51	5.34
